Experimental data from PubChem BioAssay (NCI).
About 79,000 compounds went through this panel and 15% of them were active in at least one assay; those are over-represented in the sample as a whole. Calls of active or inactive are those of the source. No stated cut-off is given here; in the data, active means growth inhibition above about 70%; inactive means the rest.

Key:
[1] = NCI Yeast Anticancer Drug Screen. Data for the rad50 strain (AID 155);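 further: 0% = growth of vehicle-only cultures of the same strain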; conditions: S. cerevisiae rad50 strain growth inhibition; at 50.0 µM; active compounds read high
Procedure, shortened: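 Inhibition values express reduced yeast growth in compound-treated cultures relative to vehicle-treated controls.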

[2] = NCI Yeast Anticancer Drug Screen. Data for the mec2-1 strain (AID 157); conditions: S. cerevisiae mec2-1 strain, at 50.0 µM, active compounds read high
Procedure, shortened: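 Mutant yeast (mec2-1) grown with compound; growth inhibition relative to vehicle control reported.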

[3] = NCI Yeast Anticancer Drug Screen. Data for the sgs1 mgt1 strain (AID 161);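 further: 0% = growth of cultures given vehicle only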; conditions: S. cerevisiae sgs1 mgt1 strain, at 50.0 µM, active compounds read high
Procedure, shortened: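 This yeast growth screen uses a strain with defined DNA-repair lesions; compound-treated growth is compared with vehicle-treated growth.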

[4] = NCI Yeast Anticancer Drug Screen. Data for the cln2 rad14 strain (AID 165);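 further: 0% = growth equal to vehicle treated cultures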; conditions: S. cerevisiae cln2 rad14 strain, at 50.0 µM, active compounds read high
Procedure, shortened: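 Readout is yeast growth inhibition versus vehicle-treated controls, using a strain with cln2 and rad14 alterations exposed to compound.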

[5] = NCI Yeast Anticancer Drug Screen. Data for the bub3 strain (AID 167); conditions: S. cerevisiae bub3 mutant strain, at 50.0 µM, active compounds read high
Procedure, shortened: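 Steps: expose the mutant yeast strain to compound; grow alongside vehicle-treated cultures; measure growth; express inhibition against the vehicle cultures.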

[6] = NCI Yeast Anticancer Drug Screen. Data for the mlh1 rad18 strain (AID 175); conditions: S. cerevisiae mlh1 rad18 strain growth inhibition; at 50.0 µM; active compounds read high
Procedure, shortened: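 Genetically defined yeast (DNA repair-deficient) exposed to compounds; growth inhibition determined relative to vehicle.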

Measured: growth inhibition

CC[As](=O)(O)CCCc1ccccc1
inactive: [1] 5.55% | [2] 32.9% | [3] 14.9% | [4] 3.1% | [5] -0.15% | [6] -2.05%

CN1C2CCC1[C@@H](COC(=O)c1ccccc1)[C@@H](O)C2 (stereo not given in full)
inactive: [1] -9.15% | [2] -14.6% | [3] -15.6% | [4] -27.4% | [5] -3.55% | [6] -61%

Nc1ccc(Oc2ccc(N)cc2)cc1
inactive: [1] 3.1% | [2] 10% | [3] 14.6% | [4] 11.7% | [5] 12.4% | [6] 26.1%

CCOP(=O)(/C=C/c1cc(OC)ccc1OC)OCC
inactive: [1] -0.05% | [2] -12.8% | [3] -32.4% | [4] -24.5% | [5] -29.8% | [6] -26.1%

CC(I)C(N)=O (stereo not given)
inactive: [1] -16.6% | [2] -19.7% | [3] -19.5% | [4] -4.15% | [5] -4% | [6] -17%

CCCOC(=O)C(C)(C)C(OP(OCCC)OCCC)=C(C)C
inactive: [1] -7.35% | [2] 4.35% | [3] -2.5% | [4] -0.9% | [5] 1.4% | [6] 3.3%

CN1CCC(O)(c2ccc(Br)cc2)C(C(=O)c2ccc(Br)cc2)C1 (stereo not given)
active: [1] 96.1% | [3] 99%
inactive: [2] 12.3% | [4] -2.65% | [5] 0.35% | [6] 34.8%

c1ccc(CC[N+]23CC[N+](CCc4ccccc4)(CC2)C3)cc1
inactive: [1] 27.9% | [2] 3.2% | [3] 1.4% | [4] -25.6% | [5] 4.5% | [6] 16%

COc1cc2c(ccc3c4cc(OC)c(OC)cc4c[n+](C)c23)cc1O
inactive: [1] -21.7% | [2] -17.9% | [3] -9.9% | [4] 16.4% | [5] -23.8% | [6] -65.8%

N#CCCc1ccccc1
inactive: [1] -2.25% | [2] -7.95% | [3] -1.95% | [4] -12.8% | [5] -1.1% | [6] 0.65%

CC(C)(C)P(O)(=S)c1ccccc1 (stereo not given) (tested in a mixture with another compound)
inactive: [1] 2.65% | [2] 2.1% | [3] 1.9% | [4] -34.2% | [5] -24.6% | [6] 5.35%

CC(=O)O[C@H]1CC[C@@]2(C)[C@H](CC[C@@H]3[C@@H]2CC[C@]2(C)[C@@H](c4ccc(=O)oc4)C[C@H]4O[C@]342)C1
inactive: [1] 53% | [2] 7.05% | [3] 29.5% | [4] 13.9% | [5] 8.45% | [6] 17.4%

COc1ccc(CC(N)c2ccc(OC)cc2)cc1 (stereo not given)
inactive: [1] -50% | [2] 0.8% | [3] -40% | [4] -24.8% | [5] -11.3% | [6] -2.4%

OCCNC1CCCCC1
inactive: [1] 5.15% | [2] -1.65% | [3] -13.8% | [4] -1.8% | [5] 3.55% | [6] -16.1%

N#CC1=C(C#N)C(=O)C(Cl)=C(Cl)C1=O
inactive: [1] 14.9% | [2] 24.9% | [3] 16.9% | [4] 8.7% | [5] 16.6% | [6] 29.2%

O=c1[nH]c2ccc([As](O)O)cc2[nH]1
inactive: [1] -14.8% | [2] -14.9% | [3] -4.9% | [4] -17.8% | [5] -8.25% | [6] 0.75%

CCCCCCCBr
inactive: [1] -21.5% | [2] 9% | [3] 3.1% | [4] 0.6% | [5] -5.45% | [6] 15.3%

N#CC(C#N)=Cc1ccc(C=C(C#N)C#N)cc1
inactive: [1] -30.4% | [2] -40.5% | [3] -15.9% | [4] -14.8% | [5] -15.8% | [6] -8.75%

CCCCCCCCCCCCCCCC[As](CCCCCCCCCCCCCCCC)SCC1OC(OC(C)=O)C(OC(C)=O)C(OC(C)=O)C1OC(C)=O (stereo not given)
inactive: [1] -3.8% | [2] 3.45% | [3] 6% | [4] 1% | [5] -20.1% | [6] -20.6%

CCC1(N)C(=O)OCc2c1cc1n(c2=O)Cc2cc3ccccc3nc2-1 (stereo not given)
inactive: [1] 4.8% | [2] -17.5% | [3] -39.6% | [4] -7.75% | [5] -17.1% | [6] -12.3%

CC(=O)c1c(O)c(C)c(O)c(Cc2c(O)c3c(c(C(=O)/C=C/c4ccccc4)c2O)OC(C)(C)C=C3)c1O
inactive: [1] 23.9% | [2] 29.8% | [3] 49.1% | [4] 17.7% | [5] 39.8% | [6] 14.5%

CN1C2CCC1C(O)C(c1ccccc1)C2 (stereo not given)
inactive: [1] 6.15% | [2] 9.25% | [3] -0.05% | [4] -11.8% | [5] 0.45% | [6] -0.6%

N#C[S-].N#C[S-].[Ni+2].c1ccc([PH+](c2ccccc2)c2ccccc2)cc1.c1ccc([PH+](c2ccccc2)c2ccccc2)cc1
inactive: [1] 35.5% | [2] 33.7% | [3] 50% | [4] 14.3% | [5] 34.2% | [6] 63%

O=Cc1ccccc1O.O=Cc1ccccc1O.[Cu]
inactive: [4] 55.4%
active: [1] 86.2% | [2] 72.8% | [3] 88.9% | [5] 70.2% | [6] 92.6%

Clc1ccc(N2CCN(c3ccc(Cl)cc3)CC2)cc1
inactive: [1] -20.1% | [2] 1.45% | [3] -6.75% | [4] 1.25% | [5] -6.9% | [6] 6.05%

COC(=O)c1ccccc1N
inactive: [1] 13.5% | [2] 1.95% | [3] -0.55% | [4] -29.5% | [5] -2.9% | [6] -6.75%

N#CC(C#N)=Cc1ccccc1C(=O)O
inactive: [1] 14.9% | [2] 11.3% | [3] -12.3% | [4] 14.7% | [5] 7.15% | [6] -4.1%

CN1CCC[N+](C)=C1c1ccc(N(C)C)cc1
inactive: [1] -22.7% | [2] -12.3% | [3] -4.5% | [4] -14.2% | [5] -10.1% | [6] -7.15%

O=C(O)CCCC(=O)CCCC(=O)O
inactive: [1] 0.3% | [2] 4.35% | [3] 22.9% | [4] 7.45% | [5] 24.6% | [6] 21.4%

CC(=O)OC1CCC2(C)C(CCC3C2CCC2(C)C(c4ccc(=O)oc4)C(OC(C)=O)CC32O)C1 (stereo not given)
inactive: [1] 45.5% | [2] 0.05% | [3] 21.3% | [4] 4.5% | [5] -4.45% | [6] -0.5%

CC[C@@H](C)C(=O)O[C@H]1[C@H](O)[C@H]2[C@@H](CN3C[C@@H](C)CC[C@H]3[C@@]2(C)O)[C@@H]2C[C@]34O[C@@]5(O)[C@@H](OC(=O)[C@](C)(O)[C@@H](C)O)CC[C@@]3(C)[C@@H]5[C@@H](OC(C)=O)[C@@H](OC(C)=O)[C@H]4[C@@]21O
inactive: [1] 8.75% | [2] 6.25% | [3] -23.6% | [4] 12.6% | [5] 4.9% | [6] 25.5%

CC(C)(C)OO
inactive: [1] 5.35% | [2] 7.05% | [3] 0.95% | [4] -0.6% | [5] 22.4% | [6] -17%

CCC(=O)N/N=C(\N)N[N+](=O)[O-]
inactive: [1] -16.1% | [2] -6.55% | [3] -20.5% | [4] -83.6% | [5] -3.1% | [6] -9.65%

CCOC(=S)S.[Cu+2]
inactive: [1] 2.55% | [2] 4.1% | [3] -2.85% | [4] -33.6% | [5] -36% | [6] -17.1%

CN(C)P(=O)(N(C)C)N(C)C (tested in a mixture with another compound)
inactive: [1] 8.45% | [2] -7% | [3] 3.65% | [4] -21.1% | [5] -31.6% | [6] -14.3%

C=[CH][Sn]([Cl])([Cl])[CH]=C.CN(C)P(=O)(N(C)C)N(C)C
inactive: [1] 28.5% | [2] 32.5% | [3] 44.4% | [4] 28.1% | [5] 53.3% | [6] 54.1%

Cc1ccc(C(=O)Nc2ccc(CP(=O)(O)O)cc2)cc1NC(=O)c1cccc(NC(=O)Nc2cccc(C(=O)Nc3cc(C(=O)Nc4ccc(CP(=O)(O)O)cc4)ccc3C)c2)c1
inactive: [1] -0.5% | [2] 0.95% | [3] 3.6% | [4] -10.3% | [5] -1.55% | [6] -9.25%

OCC1OC(n2nnc3cc(Cl)c(Cl)cc32)C(O)C1O (stereo not given)
inactive: [1] 7.3% | [2] -0.8% | [3] 5.85% | [4] 11.3% | [5] 18.8% | [6] 21.7%

N#CCc1ccc(CC#N)cc1
inactive: [1] 14.1% | [2] -10.6% | [3] -2.8% | [4] 16.6% | [5] -5.1% | [6] 1.45%

CN(C(=O)CCl)c1ccccc1
inactive: [1] 15.3% | [2] 13.7% | [3] 8.5% | [4] 11.2% | [5] 9.75% | [6] 26.9%
